The values that follow come from PubChem BioAssay AID2401 (Southern Research Specialized Biocontainment Screening …, 2010).

Hit rate of the full screen: of about 2,200 compounds, about 530 (24%) were called active.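 How the source made its calls: active means inhibition above a set limit at one or more concentrations of the dose series; inactive means inhibition under that limit at every dose.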 Not all results are given here. Measured potencies and affinities stand elsewhere.

The nature of the assay: nmpC-GFP reporter counter-screen in S. Typhimurium, dose response, counter-screen for PhoP regulon inhibitor project, Salmonella Typhimurium, GFP fluorescence (AID 2401).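 Further: S. typhimurium with Mg-insensitive nmpC-GFP reporter grown at 10 µM Mg2+; drop in reporter fluorescence reflects general culture growth inhibition.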 The following applies: 4 h; series mostly up to 150 µM.
Regarding `Cc1[nH]n(-c2ncc(-c3ccc(Cl)cc3)s2)c(=O)c1C(c1ccc(Cl)cc1)C(C#N)C#N` (stereo unspecified), the molecule was called inactive. Regarding `CCN(C(C)=O)c1nc(CSc2nnc(NC(C)C)s2)cs1`, the result was inactive. As for `c1ccc2[nH]c(CSc3nccs3)nc2c1`, the entry is “inactive”; as for `Cc1ccccc1OCC(=O)N/N=C/c1ccco1`, “inactive”. The entry for `S=c1[nH]nc(Cc2cccc3ccccc23)o1` is “inactive”; for `CC(=O)c1cccc(NC(=O)NCc2ccco2)c1` it is “inactive”. As for `Cc1ccc(NC(=O)c2cc(S(=O)(=O)N3CCC4(CC3)OCCO4)ccc2F)cc1`, the entry is “inactive”. With `O=C(c1cn(-c2ccccc2)nc1-c1cccnc1)N1CCCCC1`, the molecule was called inactive. On to `CC(=O)N1CCC(N(CCN2CCOCC2)C(=S)Nc2cccc(C)c2C)CC1`, for which the result was inactive. Consider `Cc1c(Cl)cccc1NC(=O)CSCC(N)=O`, for which the call was inactive. Turning to `COc1cc(C2Nc3cccc4cccc(c34)N2)cc(OC)c1OC(C)=O`, the molecule was called inactive. On to `CC(=O)Oc1c2occc2cc2ccc(=O)oc12`, for which the call was inactive. Take `Cc1ccc2c(c1)cc(CN(Cc1ccc3c(c1)OCO3)C(=O)c1cnccn1)c1nnnn12`: the outcome was inactive. As for `CSc1ccc(C(=O)/C=C/c2ccc(N)cc2)cc1`, the entry is “inactive”; as for `Cc1cccc(NC(=O)c2cc(N3C(=O)CCC3=O)ccc2Cl)n1`, “inactive”. For `CN(CCO)c1cc(Sc2nc3ccccc3s2)c2nonc2c1[N+](=O)[O-]`, the call was inactive. The entry for `O=C(CSCc1ccccc1)N/N=C/c1ccccc1OCc1ccccc1` is “inactive”. As for `Cc1ccc([N+](=O)[O-])cc1NC(=S)NC(=O)C(C)(C)C`, the entry is “inactive”. The entry for `O=C(CSc1nc2ccccc2s1)Nc1ccc(N2CCOCC2)c(Cl)c1` is “inactive”; for `Cc1ccccc1-n1c(C)cc(/C=N/Nc2ccc([N+](=O)[O-])cn2)c1C` it is “inactive”.

With `O=C(CSc1n[nH]c(=O)[nH]c1=O)N/N=C/c1ccccc1`, the outcome was inactive.

As for `Cc1cc([N+](=O)[O-])ccc1NC(=O)Cc1ccc(F)cc1`, the molecule was called inactive.

For the molecule `COc1ccc(-n2ncc(S(=O)(=O)c3ccccc3)c2-c2ccc(Cl)cc2)cc1`, the result was inactive.

Regarding `COc1ccc(Cl)cc1C(=O)Nc1ccc(NC(=O)c2ccco2)cc1`, the molecule was classed as inactive. In the case of `O=C(Nc1cccc(Cl)c1)C1C2CCC3C(CCC21)C3(Cl)Cl` (stereo unspecified), the molecule was classed as inactive.

Consider `COc1cccc(-n2c(N)c(C(=O)Nc3c(C)n(C)n(-c4ccccc4)c3=O)c3nc4ccccc4nc32)c1`, for which the molecule was called inactive. Turning to `COc1ccc(N2C(=O)CC(Sc3nc(C)c4c(n3)CCCC4)C2=O)cc1` (stereo unspecified), the call was inactive. As for `COc1ccc(-c2cnn3c(N)c(S(=O)(=O)C(C)(C)C)cnc23)cc1`, the call was inactive. Take `Cc1ccc2nc(NNC(=O)c3ccc(S(=O)(=O)N4CCc5ccccc5C4)cc3)sc2c1`: the outcome was inactive. Turning to `O=C(/C=C/c1ccc2c(c1)OCO2)N1CCN(c2ccccc2F)CC1`, the molecule was classed as inactive. As for `COc1ccc(C(C)C)cc1S(=O)(=O)Nc1ccc(Cl)cn1`, the molecule was classed as inactive.

Take `O=C(Nc1cnc2ccccc2c1)N1CCOCC1`: the outcome was inactive. For the molecule `CN(C)S(=O)(=O)Nc1ccc(C(=O)O)cc1`, the call was inactive. As for `c1ccc2c(C3=NNC(=NC4CCCCC4)SC3)c[nH]c2c1`, the outcome was inactive. On to `O=C(CSc1nc2ccccc2o1)Nc1ccc(N2CCOCC2)cc1`, for which the molecule was classed as inactive.

`CNc1nnc(-c2cccc(N(C)C)c2)s1`: the call was inactive. `O=S(=O)(c1ccccc1)N(CC(O)Cn1c2ccccc2c2ccccc21)c1ccccc1` (stereo unspecified): the molecule was classed as inactive. Regarding `CCCn1c(NCCO)nc2ccccc21`, the call was inactive. For `COC(=O)C(CCSC)NC(=O)c1cccc([N+](=O)[O-])c1` (stereo unspecified), the result was inactive. The entry for `Cc1ccc(CNC(=O)C2CCCN(S(=O)(=O)c3c(C)noc3C)C2)cc1` (stereo unspecified) is “inactive”. On to `Cn1cccc1C(=O)OCc1csc(-c2ccccc2)n1`, for which the result was inactive. With `Nc1ccc(C(=O)OCc2nc3ccccc3[nH]2)cc1`, the result was inactive.

As to `Cc1ccc(C)n1-c1cc([N+](=O)[O-])ccc1-n1ccnc1`, the molecule was classed as inactive. As to `Cc1cc(-c2csc(NC(=O)c3ccccc3C(F)(F)F)n2)c(C)n1Cc1ccccc1`, the molecule was classed as inactive. Consider `Cc1nc(NCc2ccc3c(c2)OCO3)c2oc3ccccc3c2n1`, for which the call was inactive. For the molecule `Cc1scc(C(=O)O)c1-c1c(C(=O)O)csc1C`, the outcome was inactive. Turning to `O=[N+]([O-])c1ccccc1/C=N/N1CCN(c2ccncc2S(=O)(=O)N2CCCCC2)CC1`, the call was inactive. Take `CCOc1ccc(C(=O)NC(=S)Nc2ccc(N3CCCCC3)cc2)cc1[N+](=O)[O-]`: the molecule was classed as inactive. With `CCOc1ccc(CSC(=N)N)cc1[N+](=O)[O-]`, the result was inactive. Regarding `CCOc1ccc(C(=O)Nc2ccccc2CC)cc1[N+](=O)[O-]`, the call was inactive. On to `COc1nc(-c2ccccc2)ccc1-c1noc(C)n1`, for which the result was inactive. On to `CCCc1cc(N2CCN(c3ccccn3)CC2)n2nc(C)c(-c3ccccc3)c2n1`, for which the outcome was inactive. Turning to `CCc1ccc(CNc2ccc(O)cc2)cc1`, the outcome was inactive. The entry for `Nc1nc(N)nc(-c2ccccc2)n1` is “inactive”; for `CCn1c2ccccc2c2nnc(SCC(=O)Nc3ccc4c(c3)OCO4)nc21` it is “inactive”; for `CCn1c2ccccc2c2cc(NC(=O)COc3ccccc3)ccc21` it is “inactive”.

Regarding `CCn1cc(C(=O)O)c(=O)c2cnc(N3CCN(C(=S)NC(=O)c4ccc(Cl)cc4)CC3)nc21`, the result was inactive. As for `CCn1cc(C(=O)OCC(=O)Nc2ccc(S(=O)(=O)N3CCCC3)cc2)c(=O)c2ccc(C)nc21`, the entry is “inactive”; as for `Cc1ccc(NC(=O)C(=O)NCCOc2ccccc2Cl)cc1`, “inactive”; as for `O=C1CC(c2ccccc2)n2nc(NC(=O)c3ccccc3)nc2N1` (stereo unspecified), “inactive”.

On to `Cc1ccccc1NC(=O)c1ccc(-n2cncn2)nc1`, for which the result was inactive. Take `Nc1cc(N)nc(SCC(=O)Nc2ccc3c(c2)OCCCO3)n1`: the call was inactive.

With `Cc1nn(-c2ccc(Cl)cc2)c2[nH]c(=O)c(CNCc3ccc4c(c3)OCO4)cc12`, the call was inactive. As for `CCCSc1nc(N2CCCC2)c2c(c1C#N)CC(C)(C)OC2`, the entry is “inactive”. As for `O=C(CCn1nnc(-c2cccs2)n1)NCc1ccccc1Cl`, the entry is “inactive”; as for `Nc1scc(-c2ccncc2)c1Cl`, “inactive”; as for `CN(C)c1ccnc(-n2cccc2/C=N/OCc2ccccc2)c1C#N`, “inactive”. As to `CCOC(=O)N1CCN(C(=O)c2cn(CC(C)C)c(=O)c3c2c2ccccc2n3C)CC1`, the call was inactive. Turning to `CCOC(=O)c1cn(CC)c2cc(N3CCOCC3)c(F)cc2c1=O`, the outcome was inactive. With `Cc1cc(C)c2nc(NNC(=O)c3ccc(S(=O)(=O)N4CCc5ccccc5C4)cc3)sc2c1`, the molecule was classed as inactive. The entry for `Cc1ccc2nc(SCCCCOc3ccccc3)[nH]c2c1` is “inactive”.
